# In PubChem BioAssay (NCATS):
# Inconclusive results are not listed. Entries that show only a call come without a potency. The source made the active and inactive calls. Calls come from the whole dose curve; as a rule, active = well fitted curve in the direction sought with a large enough effect; inconclusive = small, poorly fitted or top-dose-only effect, or another doubt; inactive = no such curve, though single readings can be large; an effect the other way counts as inactive or inconclusive. Starred links: 1 amine or outer side, 2 acyl side, 3 side chain; linkers in the order of their positions; H or OH if unused. Positions of bridges follow the written chain, without caps; N, C: chain ends. Non-standard residues stand in square brackets, D forms with d. Residues, ends and D or L forms follow the SMILES beside them. Chains are numbered I, II in the order given. Actinocin(9to1) = Cc1c2oc3c(C)ccc(C(=O)[*:1])c3nc-2c(C(=O)[*:2])c(N)c1=O; NMeV = CN[CH](C(=O)O)C(C)C; Sar = CNCC(=O)O
# Experiments:
# WaGa = assay: qHTS assay to identify novel small-molecules to repurpose for Merkel cell carcinoma treatment (AID 1296009); conditions: MCC and control cell lines, CellTiter-Glo viability, 72 h; series mostly up to 46 µM; note: nearly all actives have a fitted effect of over 60% in size; note: potency is the fitted concentration of half-maximal effect
# In short: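 Cells exposed to NPC (8-point) and MIPE (11-point) compound dilutions for 72 hr at 37 degree celsius; viability read by CellTiter-Glo luminescence, normalized to no-cell and DMSO in-plate controls.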
# C33A = assay: Primary qHTS to identify gynecologic anti-cancer compounds using libraries of approved drugs and bioactive compounds (AID 1345084); conditions: Gynecologic cancer cell panel viability, ATPlite luminescence, 48 h; series mostly up to 57.5 µM; note: nearly all actives have a fitted effect of over 55% in size
# In short: (§1)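 Five-point cytotoxicity, 48 h drug exposure at 37 C, 5% CO2, on cells seeded 16 h beforehand. ATP content read by ATPlite luminescence.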
# CASKI = assay: as above; conditions: Gynecologic cancer cell panel viability, ATPlite luminescence, 48 h; series mostly up to 57.5 µM
# In short: as §1
# Es-2 = assay: as above; conditions: Gynecologic cancer cell panel viability, ATPlite luminescence, 48 h; series mostly up to 57.5 µM
# In short: as §1
# HeLa = assay: as above; conditions: Gynecologic cancer cell panel viability, ATPlite luminescence, 48 h; series mostly up to 57.5 µM
# In short: as §1
# Hek293T = assay: as above; conditions: Gynecologic cancer cell panel viability, ATPlite luminescence, 48 h, control line for the selectivity index; series mostly up to 57.5 µM
# In short: as §1
# JEG-3 = assay: as above; conditions: Gynecologic cancer cell panel viability, ATPlite luminescence, 48 h; series mostly up to 57.5 µM
# In short: as §1
# OV90 = assay: as above; conditions: Gynecologic cancer cell panel viability, ATPlite luminescence, 48 h; series mostly up to 57.5 µM
# In short: as §1
# PA-1 = assay: as above; conditions: Gynecologic cancer cell panel viability, ATPlite luminescence, 48 h; series mostly up to 57.5 µM
# In short: as §1
# SKOV3 = assay: as above; conditions: Gynecologic cancer cell panel viability, ATPlite luminescence, 48 h; series mostly up to 57.5 µM
# In short: as §1
# Tov-21-G = assay: as above; conditions: Gynecologic cancer cell panel viability, ATPlite luminescence, 48 h; series mostly up to 57.5 µM
# In short: as §1
# Tov112D = assay: as above; conditions: Gynecologic cancer cell panel viability, ATPlite luminescence, 48 h; series mostly up to 57.5 µM
# In short: as §1
# [1] = Drug repurposing screens with cells derived from glioblastoma tumor samples (AID 1345199); conditions: GBM patient neurospheres viability, ATP luminescence, 48 h; Potency: tumour line A; series mostly up to 46.1 µM; note: nearly all actives have a fitted effect of over 40% in size
# In short: (§2)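 Four patient lines of CD133+ GBM neurospheres were screened at several concentrations; hits were retested in those lines plus three slower-growing GBM lines, using 48-hour treatment and ATP-based viability.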
# astro = assay: as above; conditions: viability, ATP luminescence, 48 h; series mostly up to 45.9 µM
# In short: as §2
compound,measurement,setting,value
CN1CCCN(C(=O)c2cccc(-c3ccc(C=C4C(=O)Nc5ccc(Cl)cc54)o3)c2)CC1,Potency,WaGa,16.6 µM (active)
O=C(Nc1ccc(Oc2ccnc3[nH]ccc23)c(F)c1)c1cccn(-c2ccc(F)cc2)c1=O,Potency,WaGa,inactive
same,Potency,C33A,inactive
same,Potency,CASKI,inactive
same,Potency,Es-2,inactive
same,Potency,HeLa,inactive
same,Potency,Hek293T,inactive
same,Potency,JEG-3,inactive
same,Potency,OV90,inactive
same,Potency,PA-1,inactive
same,Potency,SKOV3,inactive
same,Potency,Tov-21-G,inactive
same,Potency,Tov112D,inactive
NC(=O)c1ncn([C@@H]2O[C@H](CO)[C@@H](O)[C@@H]2O)c1N,Potency,WaGa,inactive
CC(C)C[C@H](NC(=O)CNC(=O)c1cc(Cl)ccc1Cl)B1OC(=O)CC(CC(=O)O)(C(=O)O)O1 (stereo not given in full),Potency,WaGa,0.209 µM (active)
Nc1nc(=O)n([C@H]2CSC(CO)O2)cc1F (stereo not given in full),Potency,WaGa,inactive
C[C@H]1O[C@H](O[C@H]2[C@H](O)[C@@H](O)[C@@H](O[C@H]3[C@H](O)[C@@H](O)C(O)O[C@H]3CO)O[C@H]2CO)[C@H](O)[C@@H](O)[C@H]1N[C@H]1C=C(CO)[C@@H](O)[C@H](O)[C@@H]1O (stereo not given in full),Potency,WaGa,inactive
CC(C(C)N1CC(=O)NC(=O)C1)N1CC(=O)NC(=O)C1 (stereo not given),Potency,WaGa,inactive
COc1cc2ncnc(Nc3cccc(Br)c3)c2cc1OC,Potency,WaGa,inactive
OCC(O)C(O)C(O)CO (stereo not given),Potency,WaGa,inactive
Cn1cnc(=N)c2[nH]cnc21,Potency,WaGa,0.296 µM (active)
CN1[C@H]2CC(OC(=O)[C@@H](CO)c3ccccc3)C[C@H]1[C@H]1O[C@H]12 (stereo not given in full),Potency,WaGa,inactive
Cn1c(Nc2ccc(C(F)(F)F)cc2)nc2cc(Oc3ccnc(-c4ncc(C(F)(F)F)[nH]4)c3)ccc21,Potency,WaGa,18.7 µM (active)
C[C@@]12C[C@@]3(O)O[C@@H](O1)[C@]1(COC(=O)c4ccccc4)[C@@H]3C[C@@]12O[C@@H]1O[C@H](CO)[C@@H](O)[C@H](O)[C@@H]1O,Potency,WaGa,inactive
O=C(C=CC#Cc1cccc(NS(=O)(=O)c2ccccc2)c1)NO,Potency,WaGa,1.18 µM (active)
CON=C(C(=O)N[C@@H]1C(=O)N2C(C(=O)O)=C(Cn3ccc(=N)n3CCO)CS[C@H]12)c1csc(N)n1,Potency,WaGa,inactive
O=C(c1ccc(F)cc1)N1CCC[C@H](c2nc(-c3ccc(F)cc3)no2)C1,Potency,WaGa,inactive
COc1cc(C)c(C=CC(C)=CC=CC(C)=CC(=O)O)c(C)c1C,Potency,WaGa,inactive
C[C@]12C=CC(=O)N[C@@H]1CC[C@H]1[C@H]3CC[C@@H](C(=O)Nc4cc(C(F)(F)F)ccc4C(F)(F)F)[C@@]3(C)CC[C@@H]12,Potency,WaGa,inactive
Cc1noc(-c2ccc(CSCCC(=O)O)cc2)c1NC(=O)OC(C)c1ccccc1Cl (stereo not given),Potency,WaGa,inactive
C[C@]12CCC(=O)C=C1[C@@H]1CC1[C@H]1[C@H]3[C@@H]4C[C@H]4[C@@]4(CCC(=O)O4)[C@@]3(C)CC[C@H]12 (stereo not given in full),Potency,WaGa,inactive
O=C(CN1C(=O)C2(CCCC2)NC[C@H]1c1cc(F)cc(F)c1)Nc1ccc2c(c1)C[C@@]1(C2)C(=O)Nc2ncccc21,Potency,WaGa,inactive
"Cc1c2oc3c(C)ccc(C(=O)NC4C(=O)NC(C(C)C)C(=O)N5CCCC5C(=O)N(C)CC(=O)N(C)C(C(C)C)C(=O)OC4C)c3nc-2c(C(=O)NC2C(=O)NC(C(C)C)C(=O)N3CCCC3C(=O)N(C)CC(=O)N(C)C(C(C)C)C(=O)OC2C)c(N)c1=O (stereo not given) (I: TVP[Sar][NMeV] / II: TVP[Sar][NMeV]; ester I:1-I:C, II:1-II:C; linker I:N-II:N via Actinocin(9to1); configuration not given here)",Potency,WaGa,inactive
O=C(CCCCCCC(=O)Nc1cccnc1)NO,Potency,WaGa,2.35 µM (active)
NC1=N[C@H]2[C@H](CS[C@H]2CCCCC(=O)O)N1,Potency,WaGa,inactive
COc1ccc(Nc2nccc(NCCO)n2)cc1,Potency,WaGa,inactive
C[N+]1(C)[C@@H]2C[C@@H](OC(=O)C(O)(c3cccs3)c3cccs3)C[C@H]1[C@@H]1O[C@@H]12,Potency,WaGa,inactive
same,Potency,C33A,inactive
same,Potency,CASKI,inactive
same,Potency,Es-2,inactive
same,Potency,HeLa,inactive
same,Potency,Hek293T,inactive
same,Potency,JEG-3,inactive
same,Potency,OV90,inactive
same,Potency,PA-1,inactive
same,Potency,SKOV3,inactive
same,Potency,Tov-21-G,inactive
same,Potency,Tov112D,inactive
NC(=O)Nc1sc(-c2ccc(F)cc2)cc1C(N)=O,Potency,WaGa,5.26 µM (active)
COC1=C2C[C@@H](C)C[C@H](OC)[C@@H](O)[C@@H](C)C=C(C)[C@H](OC(N)=O)[C@@H](OC)C=CC=C(C)C(=O)NC(=CC1=O)C2=O,Potency,WaGa,20.9 µM (active)
O=c1[nH]c(=O)n([C@H]2C[C@@H](O)[C@@H](CO)O2)cc1F,Potency,WaGa,0.0662 µM (active)
CCOC(=O)N1CCN([N+]([O-])=NOc2ccc([N+](=O)[O-])cc2[N+](=O)[O-])CC1,Potency,WaGa,11.8 µM (active)
Nc1nc(=O)n([C@H]2C[C@H](O)[C@@H](CO)O2)cc1F,Potency,WaGa,0.0935 µM (active)
C[C@@H]1[C@H](C)CC[C@]2(C(=O)O)CC[C@]3(C)C(=CC[C@@H]4[C@@]5(C)C[C@@H](O)[C@H](O)[C@@](C)(CO)[C@H]5CC[C@]43C)[C@@H]12,Potency,WaGa,inactive
NC(=O)N1CCC(CC(=O)N2CCC([C@H]3c4ncc(Br)cc4CCc4cc(Cl)cc(Br)c43)CC2)CC1,Potency,WaGa,11.8 µM (active)
CC(O)(C#Cc1ccc2c(c1)N(c1nc(N)ncc1Cl)CC2)c1nccs1 (stereo not given),Potency,WaGa,inactive
same,Potency,C33A,inactive
same,Potency,CASKI,inactive
same,Potency,Es-2,inactive
same,Potency,HeLa,inactive
same,Potency,Hek293T,inactive
same,Potency,JEG-3,inactive
same,Potency,OV90,inactive
same,Potency,PA-1,inactive
same,Potency,SKOV3,inactive
same,Potency,Tov-21-G,inactive
same,Potency,Tov112D,inactive
NC[C@H]1O[C@H](O[C@H]2[C@@H](O)[C@@H](O[C@H]3O[C@H](CO)[C@@H](O)[C@H](N)[C@@H]3O)[C@H](N)C[C@@H]2N)[C@H](N)C[C@H]1O,Potency,WaGa,inactive
CCCNS(=O)(=O)Nc1ncnc(OCCOc2ncc(Br)cn2)c1-c1ccc(Br)cc1,Potency,WaGa,inactive
CN(N=O)C(=O)N[C@H]1C(O)OC(CO)[C@@H](O)[C@H]1O (stereo not given in full),Potency,WaGa,inactive
O=C1c2c(O)cccc2[C@@H]([C@@H]2O[C@H](CO)[C@@H](O)[C@H](O)[C@H]2O)c2cc(CO)cc(O)c21,Potency,WaGa,inactive
same,Potency,[1],inactive
same,Potency,astro,inactive
C[C@H](O)[C@@H]1C(=O)N2C(C(=O)O)=C(S[C@@H]3CN[C@H](CNS(N)(=O)=O)C3)[C@@H](C)[C@@H]12,Potency,WaGa,inactive
same,Potency,C33A,inactive
same,Potency,CASKI,inactive
same,Potency,Es-2,inactive
same,Potency,HeLa,inactive
same,Potency,Hek293T,inactive
same,Potency,JEG-3,inactive
same,Potency,OV90,inactive
same,Potency,PA-1,inactive
same,Potency,Tov-21-G,inactive
same,Potency,Tov112D,inactive
CN1CCc2c(c3ccccc3n2Cc2ccc(C(=O)NO)cc2)C1,Potency,WaGa,20.9 µM (active)
same,Potency,C33A,inactive
same,Potency,CASKI,inactive
same,Potency,Es-2,inactive
same,Potency,HeLa,inactive
same,Potency,Hek293T,inactive
same,Potency,JEG-3,inactive
same,Potency,OV90,inactive
same,Potency,SKOV3,inactive
same,Potency,Tov112D,inactive
CC1(C)[C@H](O[C@H]2O[C@H](C(=O)O)[C@@H](O)[C@H](O)[C@H]2O[C@@H]2O[C@H](C(=O)O)[C@@H](O)[C@H](O)[C@H]2O)CC[C@@]2(C)[C@H]1CC[C@]1(C)[C@H]2C(=O)C=C2[C@H]3C[C@@](C)(C(=O)O)CC[C@]3(C)CC[C@]21C,Potency,WaGa,inactive
same,Potency,[1],inactive
same,Potency,astro,inactive
Cn1cc(-c2ccc3ncc(Cc4ccc5ncccc5c4)n3n2)cn1,Potency,WaGa,inactive
same,Potency,Hek293T,inactive
same,Potency,OV90,inactive
